Assay outcomes as filed in PubChem.
Pin1 inh: human Pin1 inhibition | Q13526 | Pin1 FP peptide displacement, HiFluor488, 10 min | Potency, µM (highest dose often 115 µM), hits mostly inhibitors | 390,000 tested, 0.009% active | AID 504891; active means well fitted inhibition curve with a large enough effect in the polarisation, with a control signal flat, not every such curve was filed as active; inconclusive means small, poorly fitted or top-dose-only effect, or effect the other way, or a change in a side signal; inactive means no such curve, though single readings can be large or run the other way; the % refers to the polarisation
Target sequence (Q13526 whole entry, looked up): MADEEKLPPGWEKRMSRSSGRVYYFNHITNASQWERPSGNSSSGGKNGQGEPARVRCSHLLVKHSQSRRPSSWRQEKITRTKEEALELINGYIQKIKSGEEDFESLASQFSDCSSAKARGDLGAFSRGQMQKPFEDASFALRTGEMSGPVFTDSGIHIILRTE
PI4K2A block: PI4K2A (human) kinase inhibition; 420,000 tested, 0.13% active; purified PI4K2A, ADP-Glo luminescence, 1 h; stronger effect = lower value; activity change, negative = inhibition, % at 76.9 µM; AID 1346378; Q9BTU6; in the data active means activity change below about -50%; inconclusive means mostly about -30% to -49%
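In this quantitative HTS, ADP production by PI4K2A was quantified luminescently after 1 h at ambient temperature; 100 microM adenosine served as plate-quality control.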
Tb PGK inh: blocks T. brucei phosphoglycerate kinase; P07378; PGK/GAPDH coupled, Kinase-Glo luminescence, 60 min; Potency, µM (top dose mostly 57.5 µM), usual class: inhibitors; 380,000 tested, 0.043% active; AID 602233; further: nearly all actives have a fitted effect of over 60% in size
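Luminescent ATP detection (Kinase-Glo Plus) follows a 60-minute room-temperature incubation, with wells lacking PGK as controls. Buffer: 100 mM TEA (pH 7.6), 5 mM MgCl2, 0.01% Tween-20. Coupling enzyme GAPDH (100 nM final) supplies unstable 1,3-BPG in-well.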
PI5P4K alpha inh: PI5P4K alpha (human) kinase inhibition; 330,000 tested, 1.2% active; P48426; max response, %; PI5P4Kalpha enzyme, ADP-Glo luminescence, 60 min; stronger effect = lower value; AID 652105; active means max response of -50% or lower; inconclusive means between -30% and -50%; inactive means -30% or higher; further: value at the top dose of about 77 µM
Target sequence (P48426 whole entry, looked up): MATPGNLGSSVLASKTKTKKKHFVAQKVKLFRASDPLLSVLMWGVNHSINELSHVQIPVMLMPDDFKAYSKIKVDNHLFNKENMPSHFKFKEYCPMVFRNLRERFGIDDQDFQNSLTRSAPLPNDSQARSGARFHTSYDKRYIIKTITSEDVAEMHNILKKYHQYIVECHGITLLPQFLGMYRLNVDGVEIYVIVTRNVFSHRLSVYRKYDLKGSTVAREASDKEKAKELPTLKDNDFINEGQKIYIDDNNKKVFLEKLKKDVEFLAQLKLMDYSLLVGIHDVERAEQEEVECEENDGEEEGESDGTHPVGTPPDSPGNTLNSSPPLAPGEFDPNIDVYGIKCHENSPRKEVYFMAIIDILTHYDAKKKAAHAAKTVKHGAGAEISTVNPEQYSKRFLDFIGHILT
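Quantitative HTS of the MLSMR library against PI5P4Kalpha with substrate. ATP added last at 5 microM final; room temperature, 60 minutes. Remaining ATP depleted, ADP converted and read as luminescence.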
Tb PFK inh: T. brucei PFK enzyme inhibition; O15648; T. brucei PFK, ADP-Glo luminescence; Potency, µM (highest dose often 57.5 µM), hits mostly inhibitors; 330,000 tested, 0.17% active; further: nearly all actives have a fitted effect of over 60% in size
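Compounds were pin-transferred as a titration series up to 57 uM into substrate buffer (0.5 mM F6P, 0.1 mM ATP, pH 8.0), then 1.25 nM PFK was added and reactions ran 45 min before ADP-Glo detection.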
A number is an active result; – = inactive; ? = inconclusive; · = no result shown. Only a selection was taken, and hits are over-represented in it overall. Unless noted, the call rests on the fitted dose curve; in most records, active means well fitted curve in the direction sought with a large enough effect; inconclusive means small, poorly fitted or top-dose-only effect, or another doubt; inactive means no such curve, though single readings can be large; an effect the other way counts as inactive or inconclusive.

SMILES	Pin1 inh	PI4K2A block	Tb PGK inh	PI5P4K alpha inh	Tb PFK inh
Cc1c(C(=O)O)sc2nc(/C=C/c3cccc(O)c3)[nH]c(=O)c12	–	–	?	-77	–
COc1ccc(C(=O)Nc2ccc(-c3n[nH]c(=S)o3)cc2)cc1	–	–	–	-55	–
N[C@@H](Cc1ccc(O)c(O)c1)C(=O)O	?	–	22.4µM	–	·
CSC1=NS(=O)(=O)c2c(C)nn(C)c2S1	–	–	–	-76.3	?
COc1ccc(S(=O)(=O)N2Cc3ccccc3CC2C(=O)Nc2ccc3c(c2)OCO3)cc1 (stereo not drawn)	–	–	–	–	–
CCN(C(=O)CSc1nc2cc(C(=O)O)ccc2c(=O)n1Cc1ccccc1)c1ccccc1	?	–	–	-53	–
COc1ccc(-c2nnc(SCC#CCO)o2)cc1OC	–	–	–	-55.9	–
O=C(Nc1cc(Br)c(O)c(Br)c1)c1cccc(NC(=O)c2ccco2)c1	–	–	–	–	–
C=CCn1c(CSc2ccccc2[N+](=O)[O-])n[nH]c1=S	·	–	–	-74	–
NC(=O)C1CCN(c2ncc(-c3ccc4c(c3)OCCCO4)s2)CC1	–	·	·	·	·
CCOc1cc(/C=C2\SC(=S)N(NS(=O)(=O)c3ccc(C)cc3)C2=O)ccc1O	–	–	–	-59	·
CN(C)S(=O)(=O)c1cccc(NC(=O)COC(=O)/C=C/c2ccc(Br)o2)c1	–	–	–	?	–
COc1cc(F)c(S(=O)(=O)N2CCCN(S(=O)(=O)c3cccc(NC(C)=O)c3)CC2)c(F)c1	–	·	·	·	·
O=C(O)Cc1ccc2c(c1)C(=O)c1ccccc1CO2	·	–	·	·	·
COc1ccc(-n2cccc2/C=C2/NC(=O)N(c3cccc(Cl)c3)C2=O)cc1	–	–	–	–	–
COc1cc(/C=C2\SC(=S)N(NS(=O)(=O)c3ccc(C)cc3)C2=O)cc(OC)c1OC	–	–	–	–	–
CC(C)CCn1nnnc1C(c1ccccc1)N1CCN(C)CC1 (stereo not drawn)	–	–	–	–	–
c1ccc2c(-c3cncc4ccccc34)cncc2c1	–	–	–	-73	·
CCC(=O)Nc1ccc2nc3c(=O)[nH]c(=S)[nH]c3nc2c1	?	–	–	-66.2	–
COc1ccc(-n2cccc2/C=C2\C(=N)N3N=C(C(C)C)SC3=NC2=O)cc1	–	–	–	–	–
COC(=O)c1cccc(NC(=O)c2cccc(OC)c2)c1	–	?	?	–	·
S=C1Cc2ccccc2N1	–	?	?	-64	–
O=C(Nc1c(-c2ccc3c(c2)OCO3)[nH][nH]c1=O)c1ccccc1	·	-60	·	–	·
O=S(=O)(NC1CCCC(NS(=O)(=O)c2c(F)cccc2F)C1)c1ccc2c(c1)OCCO2 (stereo not drawn)	–	·	·	·	·
O=C(COc1ccccc1[N+](=O)[O-])Nc1cc(Cl)ccc1C(=O)O	–	–	–	-54.8	–
SMILES	Pin1 inh	PI4K2A block	Tb PGK inh	PI5P4K alpha inh	Tb PFK inh
CCc1ccc(/C(C)=N/NC(=O)CNC(=O)/C=C/c2ccccc2OC)cc1	–	–	–	–	–
N#CC1=C(N)Oc2n[nH]c(-c3cccs3)c2C1C1CCCCC1 (stereo not drawn)	–	–	–	?	–
O=C1c2ccccc2C(=O)N1CCc1ccccc1	–	–	–	–	·
CC(/C=C/c1ccco1)=N/NC(=O)Cc1cccs1	–	–	–	-52	–
O=C(O)CNc1cccc(-c2nn3c(=O)cc(N4CCNCC4)nc3s2)c1	–	·	·	·	·
O=C(CSc1nc(-c2ccccc2)nc2ccc(F)cc12)Nc1ccc(C(=O)O)cc1	–	–	–	?	–
COC(=O)Cc1ccc2sc(-c3ccccc3)nc2c1	–	-62.3	–	–	–
COc1ccc(CC(=O)OCn2nnc3ccccc3c2=O)cc1	–	-57	–	–	–
O=C(Cc1ccccc1)Nc1sc2c(c1C(=O)Nc1ccc(Cl)cc1)CCOC2	–	·	·	·	·
Cc1cc2c(s1)c1cnn(Cc3ccc(C(C)(C)C)cc3)c(=O)c1n2C	–	·	·	·	·
NC(=O)C1CCN(c2nc(-c3ccc(OC(F)(F)F)cc3)cs2)CC1	–	·	·	·	·
Cc1ccc(S(=O)(=O)SCCCSS(=O)(=O)c2ccc(C)cc2)cc1	–	–	–	-73	·
O=C(NCc1ccccc1)c1ccc(NS(=O)(=O)c2cccs2)cc1	–	–	–	–	–
CCc1ccc(S(=O)(=O)Nc2ccc(O)c3c(=O)cc(-c4ccccc4Cl)oc23)cc1	?	–	–	–	–
O=C(O)c1ccc(COc2ccccc2/C=C2/NC(=O)N(c3cccc(Cl)c3)C2=O)cc1	?	–	–	-50.4	–
NS(=O)(=O)c1ccc(-c2ccc(C=O)o2)cc1	–	–	–	–	–
O=C1C(NC(=O)N2c3ccccc3C=Cc3ccccc32)CCCCN1Cc1cccc(C(F)(F)F)c1 (stereo not drawn)	·	–	·	·	·
Cc1cc(O)c(CN(C)C)c2c1C(=O)/C(=C/c1ccco1)O2	?	–	–	–	–
Oc1c(Br)cc(/C=N/Nc2nncc3ccccc23)cc1Br	–	–	–	-61.5	?
O=C(O)c1cn(C2CC2)c2cc(Cl)c(F)cc2c1=O	·	–	·	·	·
O=C1c2ccccc2C(=O)N1c1cccc(Cl)c1	–	·	·	·	·
COC1=C/C(=C/c2c(N)n3cc(C)sc3nc2=O)C=CC1=O	?	–	–	-81	?
CN(C(=O)CSc1nc2cc(C(=O)O)ccc2c(=O)n1Cc1ccccc1)C1CCS(=O)(=O)C1 (stereo not drawn)	?	–	–	?	–
COc1ccc(-n2cccc2/C=C2\C(=N)N3N=C(c4ccco4)SC3=NC2=O)cc1	?	–	?	-53.2	–
N#Cc1ccsc1NC(=O)COC(=O)C1=NNC(=O)CC1	?	?	–	-82	?
SMILES	Pin1 inh	PI4K2A block	Tb PGK inh	PI5P4K alpha inh	Tb PFK inh
CC1CCc2sc(-c3n[nH]c(=S)o3)cc2C1 (stereo not drawn)	–	–	–	-68.0	–
O=C1NC(=S)N/C1=C/c1cccc([N+](=O)[O-])c1O	–	–	–	-89	–
O=C(C=Cc1ccco1)c1cc(Cl)ccc1O	–	–	–	–	·
CC(=NNC(=O)c1ccc(NS(=O)(=O)c2ccc(Br)cc2)cc1)c1cccnc1	–	–	–	-52.6	–
Cc1cc(C(=O)Cn2ncc(Cl)c(Cl)c2=O)c(C)n1CC(F)(F)F	–	–	–	-56	–
O=C(O)c1ccc2c(c1)C(=O)N(CCCCCCCN1C(=O)c3ccc(C(=O)O)cc3C1=O)C2=O	–	–	–	-77.9	–
O=C1S/C(=C\c2cccs2)C(=O)N1c1ccc(O)cc1	–	–	·	–	–
COC(=O)C1CCN(C(=O)N2CCOCC2)CC1	–	–	–	·	–
Cn1c(Sc2ccc(C(=O)O)cc2[N+](=O)[O-])nnc1-c1ccccc1	–	–	–	-76.8	–
